SMILES strings stand for the structures. The panel holds about 83,000 compounds, 20% with a hit somewhere; the sample as a whole holds those more often.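 Note: values are percent growth. 100 is the growth of untreated cells, values between 100 and 0 indicate rising inhibition; between -100 and 0 indicates cell death.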 Values without a mark were called inactive. The source made the active and inactive calls. Rule for the calls: active = growth percent below 10; inactive = the rest.

The assay has as its system MALME-3M melanoma. The assay is described as follows: NCI-60 one-dose screen, 48 h (100 = growth as untreated, 0 = no growth, -100 = all killed). As to conditions: 10 µM unless noted.
Regarding `O=C1CCc2c(sc3[nH]c(=S)n(-c4cc(C(F)(F)F)cc(C(F)(F)F)c4)c(=O)c23)C1`, the growth is -16.7% (active).
The result for `COc1cc2cc(Oc3ccc(NC(=O)Nc4ccc(F)c(C(F)(F)F)c4)cc3)c(C)nc2cc1OCCN1CCCCC1` reads -87.9% (active); that for `Cc1ccc2c(c1)CC(O)CC1C(=O)N(CCO)CC(=O)N21` (centres undefined), 100%; that for `CC(C)(C)CC(C)(C)Nc1c(-c2c(O)c3ccccc3oc2=O)nc2sccn12`, 94%.
The result for `O=C1NC(=O)C(=Cc2cc(-c3ccc(Cl)cc3)n(-c3ccccc3)n2)C(=O)N1` reads 99.2%; that for `CCOC(=O)c1c2c(n3ccc(NC(=O)CCN4CCCC4)cc13)C(=O)c1ncccc1C2=O`, 66.3%.
As to `COc1ccc(-c2ccc(-c3ccc(C(=N)N)o3)o2)cc1`, the growth is 57.1%.
For `CC(C)c1nc(N(C)S(C)(=O)=O)nc(-c2ccc(F)cc2)c1/C=C/C(=O)C[C@@H](O)CC(=O)O`, the growth was 109%.
The result for `CCOc1cc(\C=N/N=C(N)/C(N)=N\N=C/c2ccc(O)c(OCC)c2)ccc1O` reads 123%.

(Values after PubChem BioAssay (NCI).)
